From PubChem BioAssay (NCI)
About 83,000 compounds went through this panel and 20% of them were active in at least one assay; those are over-represented in the sample as a whole.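 Note: values are percent growth. 100 is the growth of untreated cells, values between 100 and 0 indicate rising inhibition; between -100 and 0 indicates cell death.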 Values without a mark were called inactive. Active and inactive are the calls of the source. Rule for the calls: active = growth percent below 10; inactive = the rest.

Tests used:
Experiment in all cases: NCI-60 one-dose screen, 48 h (100 = growth as untreated, 0 = no growth, -100 = all killed)
Settings in all cases: 10 µM unless noted
SK-MEL-2 melanoma = system: SK-MEL-2 melanoma
EKVX NSCLC = system: EKVX NSCLC
SN12C renal = system: SN12C renal
UO-31 renal = system: UO-31 renal
TK-10 renal = system: TK-10 renal
ACHN renal = system: ACHN renal
CAKI-1 renal = system: CAKI-1 renal
A498 renal = system: A498 renal
CCRF-CEM leukemia = system: CCRF-CEM leukemia
MOLT-4 leukemia = system: MOLT-4 leukemia
RPMI-8226 leukemia = system: RPMI-8226 leukemia
OVCAR-8 ovarian = system: OVCAR-8 ovarian
OVCAR-5 ovarian = system: OVCAR-5 ovarian
OVCAR-4 ovarian = system: OVCAR-4 ovarian
SK-OV-3 ovarian = system: SK-OV-3 ovarian
IGROV1 ovarian = system: IGROV1 ovarian
OVCAR-3 ovarian = system: OVCAR-3 ovarian
HS 578T breast = system: HS 578T breast
NCI/ADR-RES ovarian = system: NCI/ADR-RES ovarian

Compound	growth (SK-MEL-2 melanoma)	growth (EKVX NSCLC)	growth (SN12C renal)	growth (UO-31 renal)	growth (TK-10 renal)	growth (ACHN renal)	growth (CAKI-1 renal)	growth (A498 renal)	growth (CCRF-CEM leukemia)	growth (MOLT-4 leukemia)	growth (RPMI-8226 leukemia)	growth (OVCAR-8 ovarian)	growth (OVCAR-5 ovarian)	growth (OVCAR-4 ovarian)	growth (SK-OV-3 ovarian)	growth (IGROV1 ovarian)	growth (OVCAR-3 ovarian)	growth (HS 578T breast)	growth (NCI/ADR-RES ovarian)
CC1CCNC(C)C1 (centres undefined)	112%	107%	103%	93.2%	109%	106%	101%	106%	94.4%	116%	98.2%	107%	113%	99.6%	99.6%	116%	112%	104%	106%
N#CCCN=Nc1c(O)[nH]c2ccc([N+](=O)[O-])cc12	95.6%	91.3%	98.7%	76.9%	108%	96.3%	86.1%	94.3%	103%	100%	105%	102%	97%	105%	86%	99.6%	103%	103%	104%
NC1=C(Cl)C(=O)c2ccc(S(N)(=O)=O)cc2C1=O	-73.6% (active)	-77.6% (active)	-67.5% (active)	-95.9% (active)	-16.5% (active)	-95.6% (active)	-63.8% (active)	-99.5% (active)	20.1%	11.8%	-0.705% (active)	-53.9% (active)	-87.7% (active)	-100% (active)	-45.3% (active)	-85.5% (active)	-95.5% (active)	-21% (active)	-30.7% (active)
COc1cc2nc(N3CCCC3)nc(NCc3ccccc3)c2cc1OC	106%	74.7%	69.6%	52.1%	100%	62.2%	65.8%	36.3%	5.92% (active)	35.4%	12.7%	78.9%	80.4%	57.2%	96%	90.4%	68.1%	73.7%	72.4%
O=C(COc1ccc(/C=C2\CSc3ccccc3C2=O)cc1)Nc1nccs1	83.5%	129%	95.2%	75.7%	85.5%	104%	87.5%	159%	-66.1% (active)	-30% (active)	-11% (active)	79.4%	92.6%	104%	127%	-51.8% (active)	87.5%	135%	80.1%
CCCOc1ccc2nc(NC(=O)OC)[nH]c2c1	-1.33% (active)	57.1%	23.2%	37.5%	35.7%	31.5%	51.7%	9.31% (active)	7.62% (active)	17.7%	7.83% (active)	3.91% (active)	39.2%	53.3%	4.92% (active)	36.9%	-46.8% (active)	29.8%	-6.3% (active)
N#Cc1c(-c2ccc(Cl)cc2)nc(NN=Cc2ccco2)nc1N1CCOCC1	82.3%	46.5%	82.1%	27.1%	68.8%	76.7%	62.8%	-19.9% (active)	88.7%	83%	66.5%	87.9%	76.9%	65.9%	49.4%	25.9%	66.6%	68.2%	75.8%
Cc1c(/C=C/[N+](=O)[O-])ccc2c1[nH]c1ccccc12	93.5%	98.6%	99.7%	94.3%	93.2%	111%	102%	83.6%	87%	94.9%	-15% (active)	94.1%	106%	116%	114%	101%	123%	104%	108%
C=CC(=O)Nc1cccc(-c2nc(SC)nc(NCc3ccccc3)c2C#N)c1	60.8%	44%	42.1%	31.1%	69.1%	50.6%	40.5%	-1.24% (active)	60.3%	49.1%	38.5%	39.8%	85.4%	48.5%	72.2%	57.3%	48.4%	51.8%	48.3%
CC(C)(O)c1cn(CCCCN2C(=O)C(=O)c3ccccc32)nn1	101%	93.7%	102%	82.7%	108%	104%	93.9%	71.7%	101%	94.6%	95.9%	102%	96.4%	96.5%	95.7%	102%	109%	99.6%	99.9%
COc1cccc(-c2nc3sccn3c2-c2ccnc(NCCNS(=O)(=O)c3ccc(F)cc3)c2)c1	21.3%	28.2%	27.1%	16.7%	46.5%	13%	18.4%	18.2%	14.2%	7.99% (active)	-14.1% (active)	20.1%	49.3%	22.3%	43.7%	28.6%	42%	52.4%	10.7%
CCC(=O)c1ccc(Cl)s1	102%	117%	101%	98%	103%	107%	102%	98.4%	101%	94%	104%	101%	105%	109%	114%	118%	112%	103%	104%
COC(=O)c1ccc2oc(NC(=O)c3ccc(Nc4ccc([N+](=O)[O-])cc4C)c([N+](=O)[O-])c3)nc2c1	101%	79.9%	97.2%	90.7%	100%	104%	89.5%	108%	107%	105%	108%	104%	109%	100%	102%	104%	105%	93.2%	106%
COc1cccc(Nc2nc(SC)nc(-c3cccc([N+](=O)[O-])c3)c2C#N)c1	96.3%	64.7%	68.8%	26.7%	75.8%	23.9%	60.1%	78.5%	99.6%	98.2%	95%	36.4%	81.6%	-1.38% (active)	31.3%	74.7%	51.8%	45%	70.2%
O=C(/C=C/c1ccccc1)c1ccc(O)c(CN2CCN(c3cc4c(cc3F)c(=O)c(C(=O)O)cn4C3CC3)CC2)c1	22.8%	43.3%	8.48% (active)	12.3%	62.7%	14.4%	20.6%	-18.4% (active)	18.4%	35.8%	-7.8% (active)	9.75% (active)	38.2%	85%	20.3%	28.7%	18.4%	31%	49%
C=CC(=O)Nc1cccc(Nc2nc(SC)nc(-c3cccc([N+](=O)[O-])c3)c2C#N)c1	46.8%	53.2%	62.9%	60.8%	32.1%	55.6%	42.6%	-1.13% (active)	72.2%	59.8%	48.2%	43.4%	71.8%	32.9%	74.3%	54.9%	19.9%	53.7%	61.8%
